Experimental data as given in PubChem BioAssay (Tox21).
Results filed as inconclusive are left out. Active and inactive are the calls of the source. Unless noted, the call rests on the fitted dose curve; in most records, active means well fitted curve in the direction sought with a large enough effect in the repeat runs; inconclusive means weak or mixed curves; inactive means no such curve, though single readings can be large; an effect the other way counts as inactive or inconclusive.

Legend:
[1] = molecular target: Aryl hydrocarbon receptor (Homo sapiens) (UniProt P35869); assay: qHTS assay to identify small molecule that activate the aryl hydrocarbon receptor (AhR) signaling pathway (AID 743085);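 further: HG2L7.5c1 human HepG2 liver cells with stably integrated DRE-driven firefly reporter; series mostly up to about 70 µM; nearly all actives have a fitted effect of over 15% in size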
Aryl hydrocarbon receptor (Homo sapiens), sequence (P35869 whole entry, looked up): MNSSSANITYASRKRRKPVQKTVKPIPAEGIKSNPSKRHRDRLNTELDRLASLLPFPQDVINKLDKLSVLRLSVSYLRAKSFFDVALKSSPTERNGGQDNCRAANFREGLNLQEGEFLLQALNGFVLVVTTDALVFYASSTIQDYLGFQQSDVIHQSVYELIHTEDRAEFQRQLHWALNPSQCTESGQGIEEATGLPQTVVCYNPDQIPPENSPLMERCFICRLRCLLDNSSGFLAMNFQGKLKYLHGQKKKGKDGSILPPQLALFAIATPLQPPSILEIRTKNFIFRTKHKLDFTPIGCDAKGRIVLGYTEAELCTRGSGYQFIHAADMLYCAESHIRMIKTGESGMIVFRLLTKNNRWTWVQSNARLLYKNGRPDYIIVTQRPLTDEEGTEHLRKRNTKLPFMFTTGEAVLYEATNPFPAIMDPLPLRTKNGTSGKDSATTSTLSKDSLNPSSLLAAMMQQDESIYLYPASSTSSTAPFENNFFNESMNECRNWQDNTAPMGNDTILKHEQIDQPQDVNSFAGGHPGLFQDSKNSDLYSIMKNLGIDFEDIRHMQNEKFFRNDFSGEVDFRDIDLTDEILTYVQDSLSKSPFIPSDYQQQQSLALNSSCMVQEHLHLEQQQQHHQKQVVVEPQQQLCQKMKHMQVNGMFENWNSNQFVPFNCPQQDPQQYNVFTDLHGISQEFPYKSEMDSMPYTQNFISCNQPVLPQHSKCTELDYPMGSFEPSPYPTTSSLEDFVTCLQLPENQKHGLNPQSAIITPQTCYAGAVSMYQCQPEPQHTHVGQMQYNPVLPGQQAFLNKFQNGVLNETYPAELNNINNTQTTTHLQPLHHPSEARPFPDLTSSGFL
Procedure, shortened: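 A multiplexed format paired cell viability (CellTiter-Fluor fluorescence) with AhR-dependent luciferase output (ONE-Glo luminescence) in the same wells of HepG2 DRE-luc cells after 24 h compound exposure at 37C.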

[2] = qHTS assay to identify small molecule that activate the aryl hydrocarbon receptor (AhR) signaling pathway - cell viability counter screen (AID 743086);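 further: HepG2 liver cells carrying the AhR DRE luciferase reporter; series mostly up to about 70 µM; nearly all actives have a fitted effect of over 45% in size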
Procedure, shortened: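 HepG2-AhR-luc (HG2L7.5c1) cells, 4000/well, treated 24 h at 37 C with compound; viability measured as CellTiter-Fluor fluorescence after 30 min in the same wells as the luciferase read.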

[3] = molecular target: Peroxisome proliferator-activated receptor gamma (Homo sapiens) (UniProt P37231); assay: qHTS assay to identify small molecule agonists of the peroxisome proliferator-activated receptor gamma (PPARg) signaling pathway (AID 743094; active means well fitted activation curve with a large enough effect in the signal ratio in the repeat runs, not every such curve was filed as active; the % refers to the signal ratio)
Peroxisome proliferator-activated receptor gamma (Homo sapiens), sequence (P37231 whole entry, looked up): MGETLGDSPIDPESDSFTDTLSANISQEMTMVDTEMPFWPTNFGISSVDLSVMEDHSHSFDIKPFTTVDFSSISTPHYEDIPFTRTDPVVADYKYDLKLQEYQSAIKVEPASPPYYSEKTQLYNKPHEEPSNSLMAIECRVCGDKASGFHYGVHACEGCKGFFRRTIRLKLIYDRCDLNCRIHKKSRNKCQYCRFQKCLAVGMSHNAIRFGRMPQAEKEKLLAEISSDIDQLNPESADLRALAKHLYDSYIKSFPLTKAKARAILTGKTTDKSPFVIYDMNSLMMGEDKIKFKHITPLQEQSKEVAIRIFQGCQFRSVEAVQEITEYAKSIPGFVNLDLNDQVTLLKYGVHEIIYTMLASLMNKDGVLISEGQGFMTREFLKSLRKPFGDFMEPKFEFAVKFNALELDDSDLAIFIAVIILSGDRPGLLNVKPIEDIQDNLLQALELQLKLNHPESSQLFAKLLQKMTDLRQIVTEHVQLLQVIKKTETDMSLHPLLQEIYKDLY
Procedure, shortened: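 Reporter activation was scored by fluorescence of cleaved LiveBLAzer B/G substrate (1 h, room temperature) in PPARg-bla HEK293H cells previously treated 17 h at 37C with DMSO-dissolved compounds.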

[4] = qHTS assay to identify small molecule antagonists of the peroxisome proliferator-activated receptor gamma (PPARg) signaling pathway - cell viability counter screen (AID 743194); further: nearly all actives have a fitted effect of over 55% in size
Procedure, shortened: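 Cytotoxicity counter screen in PPARg-bla HEK293H cells, same wells as reporter assay. Compounds plus 50 nM rosiglitazone (final) for 17 h at 37 C, then viability read by CellTiter-Glo luminescence.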

[5] = qHTS assay for small molecule agonists of the antioxidant response element (ARE) signaling pathway - cell viability counter screen (AID 743203; calls by dose curve; further: nearly all actives have a fitted effect of over 55% in size)
Procedure, shortened: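 Viability counter screen: stably transfected ARE-bla HepG2 line, 16 hrs compound exposure at 37C/5% CO2, ATP-based CellTiter-Glo luminescence measured in the reporter wells.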

[6] = qHTS assay for small molecule activators of the heat shock response signaling pathway - cell viability counter screen (AID 743209); further: nearly all actives have a fitted effect of over 50% in size
Procedure, shortened: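 Viability of HSE-bla HeLa cells is measured with CellTiter-Glo in the wells already used for the reporter read. Compound exposure lasts 5 h at 37 C, and luminescence is read after 30 min at room temperature.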

[7] = molecular target: Peroxisome proliferator-activated receptor delta (Homo sapiens) (UniProt Q03181); assay: qHTS assay to identify small molecule agonists of the peroxisome proliferator-activated receptor delta (PPARd) signaling pathway (AID 743212; calls by dose curve)
Peroxisome proliferator-activated receptor delta (Homo sapiens), sequence (Q03181 whole entry, looked up): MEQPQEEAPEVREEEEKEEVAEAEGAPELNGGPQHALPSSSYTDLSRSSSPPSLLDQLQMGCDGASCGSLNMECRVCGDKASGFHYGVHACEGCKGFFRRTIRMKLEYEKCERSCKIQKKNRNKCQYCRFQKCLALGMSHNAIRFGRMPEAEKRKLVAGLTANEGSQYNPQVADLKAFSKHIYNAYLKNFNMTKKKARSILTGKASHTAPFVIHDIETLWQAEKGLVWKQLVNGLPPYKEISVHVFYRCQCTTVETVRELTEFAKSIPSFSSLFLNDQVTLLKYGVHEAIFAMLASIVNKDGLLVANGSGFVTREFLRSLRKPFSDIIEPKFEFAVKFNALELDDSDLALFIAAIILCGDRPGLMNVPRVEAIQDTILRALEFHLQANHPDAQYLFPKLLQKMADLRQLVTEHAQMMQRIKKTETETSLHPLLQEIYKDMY
Procedure, shortened: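 Read-out: beta-lactamase FRET fluorescence after 2 h room-temperature incubation with LiveBLAzer B/G substrate. Cells were HEK293H carrying a UAS-bla reporter for PPARd, treated at 37 C with DMSO-dissolved compounds.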

[8] = molecular target: Peroxisome proliferator-activated receptor delta (Homo sapiens) (UniProt Q03181); assay: qHTS assay to identify small molecule antagonists of the peroxisome proliferator-activated receptor delta (PPARd) signaling pathway (AID 743215; active means well fitted inhibition curve with a large enough effect in the signal ratio in the repeat runs, not every such curve was filed as active; the % refers to the signal ratio;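 further: cells stimulated with agonist L165041 at 300 nM final during compound exposure; series mostly up to about 62 µM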)
Procedure, shortened: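 Plated HEK293H PPARd-bla cells rested 5 h at 37 C and 5% CO2. Compound, then agonist L165041 at 300 nM final, was added; 17 h at 37 C followed. Substrate loading, 2 h room temperature, fluorescence measured.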

[9] = qHTS assay to identify small molecule agonists of the farnesoid-X-receptor (FXR) signaling pathway - cell viability counter screen (AID 743218); further: nearly all actives have a fitted effect of over 45% in size
Procedure, shortened: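 Viability of FXR-bla HEK 293T cells is measured by ATP-based CellTiter-Glo luminescence following 16 h compound treatment at 37 C and a prior 2 h room-temperature beta-lactamase substrate step.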

[10] = qHTS assay to identify small molecule antagonists of the farnesoid-X-receptor (FXR) signaling pathway - cell viability counter screen (AID 743221; active means well fitted cell-killing curve with a large enough effect in the repeat runs, not every such curve was filed as active; further: nearly all actives have a fitted effect of over 50% in size)
Procedure, shortened: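 Cytotoxicity is taken from ATP luminescence (CellTiter-Glo, 30 min, room temperature) in FXR-bla HEK 293T cells previously incubated 16 h at 37 C with compound and chenodeoxycholic acid at 50 uM final.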

[11] = molecular target: Vitamin D3 receptor (Homo sapiens) (UniProt P11473); assay: qHTS assay to identify small molecule agonists of the vitamin D receptor (VDR) signaling pathway (AID 743222; calls by dose curve)
Vitamin D3 receptor (Homo sapiens), sequence (P11473 whole entry, looked up): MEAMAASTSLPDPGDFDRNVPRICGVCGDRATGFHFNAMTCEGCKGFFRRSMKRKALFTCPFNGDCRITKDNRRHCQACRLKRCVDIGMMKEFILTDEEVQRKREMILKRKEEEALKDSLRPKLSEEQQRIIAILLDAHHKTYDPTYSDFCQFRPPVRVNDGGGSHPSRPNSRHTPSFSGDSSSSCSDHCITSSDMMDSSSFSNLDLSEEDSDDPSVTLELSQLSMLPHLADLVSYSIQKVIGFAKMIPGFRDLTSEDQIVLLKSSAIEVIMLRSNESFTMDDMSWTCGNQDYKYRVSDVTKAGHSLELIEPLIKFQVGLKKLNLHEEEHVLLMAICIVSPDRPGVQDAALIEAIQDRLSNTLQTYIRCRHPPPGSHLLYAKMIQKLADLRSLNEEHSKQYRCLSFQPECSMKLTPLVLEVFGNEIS
Procedure, shortened: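 Fluorescence from cleaved LiveBLAzer B/G FRET substrate served as readout. VDR-bla cells had been treated 16 h at 37C with test compounds in DMSO, following a 4 h settling period, and substrate was loaded for 2 h at RT.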

[12] = molecular target: Vitamin D3 receptor (Homo sapiens) (UniProt P11473); assay: qHTS assay to identify small molecule antagonists of the vitamin D receptor (VDR) signaling pathway (AID 743223; active means well fitted inhibition curve with a large enough effect in the signal ratio in the repeat runs, not every such curve was filed as active; the % refers to the signal ratio)
Procedure, shortened: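 Quantitative HTS in VDR-bla reporter cells stimulated with 1alpha,25-dihydroxyvitamin D3, 3 nM final. Compound exposure 16 h, 37C, 5% CO2. Read-out: beta-lactamase FRET substrate fluorescence, 2 h RT.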

[13] = qHTS assay to identify small molecule agonists of the vitamin D receptor (VDR) signaling pathway - cell viability counter screen (AID 743224); further: series mostly up to about 63 µM; nearly all actives have a fitted effect of over 50% in size
Procedure, shortened: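 Compounds were pin-transferred onto VDR-bla cells plated 4 h earlier; following 16 h incubation at 37C, cell viability was quantified by CellTiter-Glo luminescence after 30 min at room temperature.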

[14] = qHTS assay for small molecule agonists of the antioxidant response element (ARE) signaling pathway (AID 743202; active means well fitted activation curve with a large enough effect in the signal ratio in the repeat runs, not every such curve was filed as active; the % refers to the signal ratio)
Procedure, shortened: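 HepG2 ARE-bla reporter line, 2,000 cells/well; 5 h preincubation 37 C/5% CO2; compound (DMSO) 16 h 37 C; B/G FRET substrate 2 h RT; fluorescence intensity.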

[15] = qHTS assay for small molecule activators of the heat shock response signaling pathway (AID 743210; active means well fitted activation curve with a large enough effect in the signal ratio in the repeat runs, with a control signal flat, not every such curve was filed as active; the % refers to the signal ratio;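 further: HeLa cells with beta-lactamase reporter driven by heat shock elements; series mostly up to about 63 µM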)
Procedure, shortened: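 Beta-lactamase reporter read-out: FRET substrate fluorescence after 2.5 h at RT, following 5 h compound treatment at 37 C of HeLa cells carrying HSE-driven bla reporter; quantitative HTS format.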

[16] = molecular target: Bile acid receptor (Homo sapiens) (UniProt Q96RI1); assay: qHTS assay to identify small molecule antagonists of the farnesoid-X-receptor (FXR) signaling pathway (AID 743217; active means well fitted inhibition curve with a large enough effect in the signal ratio in the repeat runs, not every such curve was filed as active; the % refers to the signal ratio)
Bile acid receptor (Homo sapiens), sequence (Q96RI1 whole entry, looked up): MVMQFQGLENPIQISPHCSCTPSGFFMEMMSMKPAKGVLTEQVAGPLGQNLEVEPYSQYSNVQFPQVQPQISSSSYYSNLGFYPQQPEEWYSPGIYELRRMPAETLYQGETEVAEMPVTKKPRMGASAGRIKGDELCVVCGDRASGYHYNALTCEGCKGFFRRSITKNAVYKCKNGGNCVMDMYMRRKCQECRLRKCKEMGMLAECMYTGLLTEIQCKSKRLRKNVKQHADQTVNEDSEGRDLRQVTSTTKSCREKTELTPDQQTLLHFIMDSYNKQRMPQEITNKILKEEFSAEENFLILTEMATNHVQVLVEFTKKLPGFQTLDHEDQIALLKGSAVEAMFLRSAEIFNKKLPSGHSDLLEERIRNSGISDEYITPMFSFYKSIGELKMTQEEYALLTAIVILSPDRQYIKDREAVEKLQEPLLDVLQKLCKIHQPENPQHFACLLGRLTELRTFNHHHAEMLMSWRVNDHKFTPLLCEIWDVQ
Procedure, shortened: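 Screen of the Tox21 10K library in quantitative HTS format using FXR-UAS-bla HEK 293T reporter cells. Agonist chenodeoxycholic acid, 50 uM final, added with compounds; 16 h incubation at 37 °C; beta-lactamase FRET fluorescence measured.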

[17] = molecular target: Bile acid receptor (Homo sapiens) (UniProt Q96RI1); assay: qHTS assay to identify small molecule agonists of the farnesoid-X-receptor (FXR) signaling pathway (AID 743220; active means well fitted activation curve with a large enough effect in the signal ratio in the repeat runs, not every such curve was filed as active; the % refers to the signal ratio)
Procedure, shortened: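 FXR-UAS-bla HEK 293T cells carrying a UAS-driven beta-lactamase reporter were plated for 5 h at 37C/5% CO2, then exposed to DMSO-dissolved Tox21 10K compounds for 16 h at 37C. A LiveBLAzer B/G FRET substrate was loaded for 2 h at room temperature before fluorescence reading.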

[18] = qHTS assay to identify small molecule agonists of the peroxisome proliferator-activated receptor delta (PPARd) signaling pathway - cell viability counter screen (AID 743211); further: nearly all actives have a fitted effect of over 55% in size
Procedure, shortened: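 Tox21 library compounds, delivered in DMSO, were incubated 17 h with PPARd-bla HEK293H cells; cytotoxicity was taken from CellTiter-Glo luminescence read 30 min after reagent addition.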

[19] = qHTS assay to identify small molecule antagonists of the peroxisome proliferator-activated receptor delta (PPARd) signaling pathway - cell viability counter screen (AID 743213); further: nearly all actives have a fitted effect of over 50% in size
Procedure, shortened: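 In this counter screen, HEK293H cells carrying a UAS-beta-lactamase reporter are co-treated with test compounds and 300 nM L165041 (final) for 17 h at 37 C; cell viability is quantified by CellTiter-Glo luminescence.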

[20] = molecular target: Peroxisome proliferator-activated receptor gamma (Homo sapiens) (UniProt P37231); assay: qHTS assay to identify small molecule antagonists of the peroxisome proliferator-activated receptor gamma (PPARg) signaling pathway (AID 743191; calls by dose curve; further: series mostly up to about 63 µM; nearly all actives have a fitted effect of over 30% in size)
Procedure, shortened: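 GeneBLAzer PPARg UAS-bla HEK293H cells, 5 h post-plating, exposed to compounds 17 h at 37C. LiveBLAzer B/G FRET substrate added for 1 h at room temperature; beta-lactamase reporter read by fluorescence intensity.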

Measured: Potency

CC(C)NCC(O)c1ccc2ccccc2c1 (configuration not stated)
inactive: [1] | [2] | [3] | [4] | [5] | [6] | [7] | [8] | [9] | [10] | [11] | [12] | [13]

C=CC/C=C/C
inactive: [1] | [2] | [3] | [4] | [14] | [5] | [6] | [15] | [7] | [16] | [9] | [17] | [13]

CCCCCC/C=C/C(=O)OC
inactive: [1] | [2] | [3] | [4] | [5] | [6] | [18] | [19] | [9] | [17] | [11] | [12]

CCCC(=O)OCCC(C)CCC=C(C)C (configuration not stated)
inactive: [1] | [2] | [3] | [4] | [14] | [5] | [18] | [7] | [19] | [9] | [10] | [13]

Cc1ccccc1C(N)=O
inactive: [1] | [2] | [3] | [14] | [5] | [6] | [15] | [18] | [7] | [19] | [8] | [16] | [9] | [17] | [10] | [13]

CCc1occc(=O)c1O
inactive: [1] | [2] | [3] | [4] | [5] | [6] | [15] | [18] | [7] | [8] | [16] | [17] | [10] | [13]

CCOCCOCC
inactive: [1] | [2] | [3] | [4] | [14] | [5] | [6] | [18] | [7] | [16] | [9] | [17] | [10] | [11] | [13]

CC1CC(=O)CC(C)(C)C1 (configuration not stated)
inactive: [1] | [2] | [3] | [4] | [14] | [5] | [6] | [15] | [18] | [7] | [19] | [9] | [11] | [12] | [13]

CCCCOCCOC(=O)COc1ccc(Cl)cc1Cl
inactive: [1] | [2] | [3] | [4] | [5] | [6] | [15] | [18] | [9] | [10] | [11] | [13]

CC(=O)OCC(=O)Nc1cc(C#N)cc(NC(=O)COC(C)=O)c1Cl
inactive: [1] | [2] | [3] | [4] | [14] | [5] | [6] | [15] | [9] | [10] | [11] | [12] | [13]

Cc1ccnc(N)c1
inactive: [2] | [3] | [20] | [4] | [14] | [5] | [15] | [18] | [7] | [19] | [8] | [16] | [9] | [17] | [10] | [13]

O=C[O][Al]([O]C=O)[O]C=O
inactive: [1] | [2] | [14] | [5] | [6] | [15] | [18] | [7] | [8] | [16] | [9] | [17] | [11] | [13]

CC(C)CO
inactive: [1] | [2] | [14] | [5] | [6] | [15] | [18] | [19] | [9] | [10] | [11] | [13]

CC1CCc2c(N3CCC(O)CC3)c(F)cc3c(=O)c(C(=O)O)cn1c23 (configuration not stated)
inactive: [1] | [2] | [3] | [5] | [6] | [15] | [18] | [7] | [8] | [9] | [10] | [12] | [13]

Cn1c(=O)c2c(ncn2CCO)n(C)c1=O
inactive: [1] | [2] | [14] | [5] | [6] | [15] | [18] | [7] | [19] | [8] | [9] | [10] | [11] | [12] | [13]

[O]=[Mo](=[O])=[O]
inactive: [1] | [2] | [4] | [14] | [5] | [6] | [7] | [19] | [9] | [10] | [11] | [12] | [13]

CC1OCCC1=O (configuration not stated)
inactive: [1] | [2] | [4] | [5] | [6] | [18] | [19] | [9] | [13]

C=C(C)[C@@H]1CC=C(C)C(=O)C1
inactive: [1] | [2] | [3] | [5] | [6] | [18] | [19] | [9] | [10] | [11] | [12] | [13]

CCC/C=C(\C=O)CC
inactive: [1] | [2] | [14] | [5] | [6] | [18] | [7] | [9] | [10] | [11] | [13]

C=C(C)[C@@H]1CC=C(C)CC1
inactive: [1] | [2] | [5] | [15] | [18] | [9] | [10]
